Rows were chosen to be rich in hits. Some 31% of all compounds tested hit in one or more screens of this group.
CYP2C9 activ = human CYP2C9 activators, primary screen, biochemical, luminescence; Cytochrome P450 2C9 (Homo sapiens), P11712; recombinant CYP2C9, luciferin-H conversion; active compounds read high; factor 1 = untreated enzyme, 0 = blocked; activation factor at 5 µM; 96,000 tested, 1.4% active; AID 1024, 2008;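 active means activation factor of 2 or more for CYP2C9 at a 5 µM dose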;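 further: 0 = sulfaphenazole-blocked wells and 1 = vehicle-only wells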
CYP2C19 inh = blockers of cytochrome P450 2C19 activity – biochemical, luminescence, ADME assay, primary screen; P33261; CYP2C19 Supersomes, luciferin-H EGE luminescence, 30 min; inhibition, % at 5 µM; 96,000 tested, 21% active; AID 778, 2007;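 active means CYP2C19 inhibition above a set limit at 5 µM in the primary screen, cut at about 50% in these data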;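 further: plate controls were negative control wells for no effect and 2.5 mM tranylcypromine positive control for full effect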
CYP2C9 inhib = blockers of cytochrome P450 2C9 activity – biochemical, luminescence, ADME assay, primary screen. P11712. CYP2C9 Supersomes, luciferin-H conversion. inhibition, % at 5 µM. 96,000 tested, 20% active. AID 777, 2007;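 active means blocking of liver enzyme CYP2C9 beyond about 50% at 5 µM, limit read from the data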
PLAP act = PLAP enzyme activators, biochemical, luminescence, HTS. Alkaline phosphatase, placental type (Homo sapiens), P05187. activation fold at 20 µM. purified PLAP enzyme, luminescent substrate read-out; active compounds read high. 96,000 tested, 1.2% active; in the data active means activation fold above about 2
Target sequence (P05187 whole entry, looked up): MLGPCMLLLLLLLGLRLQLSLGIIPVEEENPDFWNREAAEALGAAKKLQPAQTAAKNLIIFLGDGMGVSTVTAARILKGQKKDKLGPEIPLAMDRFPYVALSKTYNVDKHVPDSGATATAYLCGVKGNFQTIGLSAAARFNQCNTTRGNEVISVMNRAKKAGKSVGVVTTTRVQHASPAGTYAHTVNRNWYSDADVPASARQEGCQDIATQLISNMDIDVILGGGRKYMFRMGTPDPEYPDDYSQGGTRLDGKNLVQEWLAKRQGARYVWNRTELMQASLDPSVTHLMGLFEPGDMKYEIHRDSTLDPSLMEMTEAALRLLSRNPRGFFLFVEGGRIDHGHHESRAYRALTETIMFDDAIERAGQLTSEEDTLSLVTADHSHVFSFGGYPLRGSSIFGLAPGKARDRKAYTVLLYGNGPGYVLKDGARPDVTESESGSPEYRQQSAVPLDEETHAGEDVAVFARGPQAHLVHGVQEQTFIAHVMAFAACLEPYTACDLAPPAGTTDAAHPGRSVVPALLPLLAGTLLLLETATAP
CYP2C19 act = human CYP2C19 activators, primary screen, biochemical, luminescence; recombinant CYP2C19, luciferin-H EGE luminescence; active compounds read high; 0 = fully inhibited enzyme, 1 = untreated enzyme; activation factor at 5 µM; 96,000 tested, under 10 active;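 active means activation factor of at least 2 at 5 µM in the primary screen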;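 further: 0 = wells with 2.5 mM tranylcypromine and 1 = vehicle-only wells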
* = called active by the depositor.

Screening N#Cc1cc2c(nc1SCC(=O)Nc1sc3c(c1C#N)CCC3)CCCC2 returned CYP2C9 activ 0.8, CYP2C19 inh 3, CYP2C9 inhib 19, PLAP act 1 and CYP2C19 act 1.
CC(=O)Nc1sc2c(c1CN1CCN(C)CC1)CCCC2 was read as CYP2C9 activ 1.1, CYP2C19 inh 20, CYP2C9 inhib -12, PLAP act 0.9 and CYP2C19 act 0.8.
Cc1ccc2cc(CN(C(=O)c3ccco3)c3ccccc3)c(=O)[nH]c2c1 was read as CYP2C9 activ 0.8, CYP2C19 inh 17, CYP2C9 inhib 22, PLAP act 1 and CYP2C19 act 0.8.
O=C(Cc1ccccc1)N/N=C/c1ccccc1OCc1ccc(Cl)cc1 was read as CYP2C9 activ 0.4, CYP2C19 inh 24, CYP2C9 inhib 62*, PLAP act 0.7 and CYP2C19 act 0.8.
For CN1CCN(Cc2cc(=O)oc3cc4c(cc23)CCC4)CC1 the results were CYP2C9 activ 0.4, CYP2C19 inh 63*, CYP2C9 inhib 64*, PLAP act 1.4 and CYP2C19 act 0.4.
`Cc1cc(=O)oc2cc(OC(C)C(=O)N3CCCc4ccccc43)ccc12` (centres undefined) gave CYP2C9 activ 0.2, CYP2C19 inh 38, CYP2C9 inhib 84*, PLAP act 1.1 and CYP2C19 act 0.6.
`CS(=O)(=O)N(CC(=O)N1CCc2ccccc2C1)c1ccc2c(c1)OCO2` gave CYP2C9 activ 0.8, CYP2C19 inh 88*, CYP2C9 inhib 24, PLAP act 1.7 and CYP2C19 act 0.1.
Cc1ccc(-c2nn(-c3ccccc3)cc2/C=N/NC(=O)CSc2nnc(C)n2-c2ccccc2)cc1 was read as CYP2C9 activ 0.4, CYP2C19 inh 21, CYP2C9 inhib 56*, PLAP act 1.3 and CYP2C19 act 0.8.
`Cc1nc2c3cnn(-c4ccccc4)c3ncn2n1` gave CYP2C9 activ 0.9, CYP2C19 inh 9, CYP2C9 inhib 6, PLAP act 0.6 and CYP2C19 act 0.9.
`COc1cc(C=O)c(Br)cc1OCc1ccc(C)cc1` gave CYP2C9 activ 0.9, CYP2C19 inh 40, CYP2C9 inhib 15, PLAP act 1.1 and CYP2C19 act 0.6.
For COc1ccc(Cl)cc1C(=O)CSc1nnnn1C1CCCCC1 the results were CYP2C9 activ 1, CYP2C19 inh 69*, CYP2C9 inhib -4, PLAP act 1.3 and CYP2C19 act 0.3.
For Cc1cccc(C(=O)Nc2onc(C)c2C#N)c1 the results were CYP2C9 activ 0.8, CYP2C19 inh -15, CYP2C9 inhib 16, PLAP act 1.1 and CYP2C19 act 1.2.
For CCOc1ccc(S(=O)(=O)Nc2ccccc2C(=O)NCc2ccco2)cc1 the results were CYP2C9 activ 0.3, CYP2C19 inh 100*, CYP2C9 inhib 70*, PLAP act 1.6 and CYP2C19 act 0.
Screening c1cncc(-c2nc(N3CCCCCC3)c3ccccc3n2)c1 returned CYP2C9 activ 0.2, CYP2C19 inh 39, CYP2C9 inhib 77*, PLAP act 1.3 and CYP2C19 act 0.6.
CCCc1nc2ccc(NC(=O)c3ccco3)cc2c(=O)n1Cc1ccc(Cl)cc1 was read as CYP2C9 activ 1, CYP2C19 inh 12, CYP2C9 inhib 4, PLAP act 1 and CYP2C19 act 0.9.
For CCOC(=O)N1CCN(c2cc(=O)n(-c3ccc(Br)cc3)c(=O)[nH]2)CC1 the results were CYP2C9 activ 0.9, CYP2C19 inh -3, CYP2C9 inhib 10, PLAP act 1.1 and CYP2C19 act 1.
Screening COC(=O)C(C)NS(=O)(=O)c1ccc(NC(C)=O)cc1 (centres undefined) returned CYP2C9 activ 0.9, CYP2C19 inh 14, CYP2C9 inhib 14, PLAP act 1 and CYP2C19 act 0.9.
CCC(C)[C@H](NC(=O)NCc1cccc(OC)c1)C(=O)O (some centres undefined) was read as CYP2C9 activ 1, CYP2C19 inh 3, CYP2C9 inhib 3, PLAP act 1 and CYP2C19 act 1.
C/C=C/c1ccc(OCCCCn2cncn2)c(OC)c1 was read as CYP2C9 activ 0.5, CYP2C19 inh 75*, CYP2C9 inhib 47, PLAP act 1.2 and CYP2C19 act 0.2.
Cc1ccccc1OCC(=O)N/N=C/c1ccc(Sc2nc3ccccc3s2)o1 was read as CYP2C9 activ 0.2, CYP2C19 inh 74*, CYP2C9 inhib 83*, PLAP act 1.5 and CYP2C19 act 0.3.
CCCc1cc(=O)oc2cc(C)cc(OC(=O)c3ccco3)c12 was read as CYP2C9 activ 1, CYP2C19 inh 8, CYP2C9 inhib 3, PLAP act 0.8 and CYP2C19 act 0.9.
`COc1ccc(Nc2nc(N)nc(COc3ccc(OC)cc3)n2)cc1` gave CYP2C9 activ 1, CYP2C19 inh -10, CYP2C9 inhib -2, PLAP act 1 and CYP2C19 act 1.1.
Cc1ccc(OCc2nnc(SCC(=O)C(C)(C)C)n2Cc2ccco2)cc1 was read as CYP2C9 activ 0.3, CYP2C19 inh 20, CYP2C9 inhib 74*, PLAP act 1.4 and CYP2C19 act 0.8.
For Cc1ccc(C(C)C)c(OCC(=O)Nc2ccc(Cl)cn2)c1 the results were CYP2C9 activ 0.8, CYP2C19 inh 36, CYP2C9 inhib 22, PLAP act 0.9 and CYP2C19 act 0.6.
For CCCn1nc(CC(=O)O)c2ccccc2c1=O the results were CYP2C9 activ 1.1, CYP2C19 inh -8, CYP2C9 inhib -5, PLAP act 0.9 and CYP2C19 act 1.1.
For O=S(=O)(c1ccc(Cl)cc1)n1ccc(-c2cccc(OCc3c(F)cccc3Cl)c2)n1 the results were CYP2C9 activ 0.4, CYP2C19 inh 23, CYP2C9 inhib 60*, PLAP act 0.8 and CYP2C19 act 0.8.
Cc1ccc2c(c1)N(CC(=O)NCc1cccs1)C(=O)CO2 was read as CYP2C9 activ 1.2, CYP2C19 inh 68*, CYP2C9 inhib -18, PLAP act 0.9 and CYP2C19 act 0.3.
O=C(OCC(=O)N1CCN(C(=O)c2ccco2)CC1)c1ccccc1O was read as CYP2C9 activ 0.3, CYP2C19 inh 46, CYP2C9 inhib 72*, PLAP act 1.1 and CYP2C19 act 0.5.
`COC(=O)NCCOc1nc(N(C)C)nc(N(C)C)n1` gave CYP2C9 activ 1, CYP2C19 inh 0, CYP2C9 inhib -2, PLAP act 1.3 and CYP2C19 act 1.
For Cc1cc(N2CCN(c3ccccc3F)CC2)nc2cc(O)ccc12 the results were CYP2C9 activ 2*, CYP2C19 inh 57*, CYP2C9 inhib -104, PLAP act 1.3 and CYP2C19 act 0.4.
CCOC(=O)C1CCN(S(=O)(=O)c2cnc[nH]2)CC1 was read as CYP2C9 activ 0, CYP2C19 inh 58*, CYP2C9 inhib 98*, PLAP act 0.9 and CYP2C19 act 0.4.
`O=C(c1ccc(N2CCCC2=O)cc1)N1CCN(c2ccccc2)CC1` gave CYP2C9 activ 0.6, CYP2C19 inh 20, CYP2C9 inhib 40, PLAP act 1 and CYP2C19 act 0.8.
